Experimental data reported in the supplement of paper PMC10849652.
Of roughly 8,800 targets only a part is listed; those with a hit were picked by preference. About 0.5% of all pairs of compound and target were hits.

Tests used:
Experiment in all cases: log2 fold change, soluble protein after heating vs DMSO (PISA); higher = thermal stabilisation; K562 lysate, 10 uM; active = over 0.2 and 3.5 SD of the protein, either way, in both replicates (recomputed)
ibrutinib = compound: C=CC(=O)N1CCC[C@@H](n2nc(-c3ccc(Oc4ccccc4)cc3)c3c(N)ncnc32)C1 [ibrutinib]
In short: (§1)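 A 30 min treatment with 10 μM compound was applied to crude K562 extract at 1 mg/mL protein in PBS pH 7.4 with 1 mM MgCl2. Heating for 3 min spanned 48°C-58°C, after which aliquots were pooled, adjusted to 0.5% NP-40 at 4°C and spun at 21,000xg for 90 min. TMTpro 16plex LC-MS/MS of the supernatant, with channel sums equalised, gave values recorded as log-two fold change in thermal stability against solvent controls, from duplicates.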

[1] = compound: CC(=O)c1cnc2ccc(-c3cc(Cl)c(O)c(Cl)c3)nc2c1N[C@H]1CC[C@H](CN(C)C)CC1
In short: as §1

ralimetinib = compound: CC(C)(C)Cn1c(N)nc2ccc(-c3[nH]c(C(C)(C)C)nc3-c3ccc(F)cc3)nc21 [ralimetinib]
In short: as §1

[2] = compound: CC(C)(O)CC(=O)NCCn1ccc2ncnc(Nc3ccc(Oc4cccc(C(F)(F)F)c4)c(Cl)c3)c21
In short: as §1

[3] = compound: CC(C)C1=C2N=C(C=C(N2N=C1)NCC3=CC=CC=C3)NCCCCCCN
In short: as §1

[4] = compound: CC1=C(C(CC(=O)N1)C2=CC=C(C=C2)C(F)(F)F)C(=O)NC3=C(C=C4C(=C3)C=NN4)F
In short: as §1

[5] = compound: CC1=C(C2=C(C=C1)C(=O)C3=CC=CC=C3N2CCCN)C
In short: as §1

[6] = compound: CC1=C(C=C(C=C1)NC(=O)C2=CC(=CC=C2)C(C)(C)C#N)NC3=CC4=C(C=C3)N=CN(C4=O)C
In short: as §1

[7] = compound: CC1=C(C=C(C=C1)NC(=O)C2=CC(=CC=C2)N(C)C)NC(=O)C3=CC=C(C=C3)O
In short: as §1

[8] = compound: CC1=CC=C(C=C1)SC2=C3C=C(SC3=CN=C2)C(=O)N
In short: as §1

vemurafenib = compound: CCCS(=O)(=O)Nc1ccc(F)c(C(=O)c2c[nH]c3ncc(-c4ccc(Cl)cc4)cc23)c1F [vemurafenib]
In short: as §1

[9] = compound: CCCS(=O)(=O)Nc1ccc(F)c(C(=O)c2c[nH]c3ncc(Cl)cc23)c1F
In short: as §1

barasertib = compound: CCN(CCCOc1ccc2c(Nc3cc(CC(=O)Nc4cccc(F)c4)[nH]n3)ncnc2c1)CCOP(=O)(O)O [barasertib]
In short: as §1

[10] = compound: CC[C@@H]1C(=O)N(C)c2cnc(Nc3ccc(C(=O)NC4CCN(C)CC4)cc3OC)nc2N1C1CCCC1
In short: as §1

volasertib = compound: CC[C@@H]1C(=O)N(C)c2cnc(Nc3ccc(C(=O)N[C@H]4CC[C@H](N5CCN(CC6CC6)CC5)CC4)cc3OC)nc2N1C(C)C [volasertib]
In short: as §1

[11] = compound: CCn1c(C(=O)N(C2CC2)C2CC2)cc2c3c(ncn3C)c(Nc3cc(C)n(C)n3)nc21
In short: as §1

[12] = compound: CCn1cc(-c2ccnc3[nH]c(-c4cccc(CN(C)C)c4)cc23)c(-c2ccc(NC(=O)N(C)C)cc2)n1
In short: as §1

[13] = compound: CN1CCC(CNc2ccc3ncc(-c4cccc(OC(F)(F)F)c4)n3n2)CC1
In short: as §1

saracatinib = compound: CN1CCN(CCOc2cc(OC3CCOCC3)c3c(Nc4c(Cl)ccc5c4OCO5)ncnc3c2)CC1 [saracatinib]
In short: as §1

sotrastaurin = compound: CN1CCN(c2nc(C3=C(c4c[nH]c5ccccc45)C(=O)NC3=O)c3ccccc3n2)CC1 [sotrastaurin]
In short: as §1

Measured: log2 fold change

APAF1 (UniProt O14727)
inactive: ibrutinib 0.027 | [1] 0.063 | ralimetinib 0.031 | [2] -0.04 | [3] 0.009 | [4] 0.008 | [5] -0.005 | [6] 0.003 | [7] 0.002 | [8] 0.022 | vemurafenib -0.014 | [9] -0.012 | barasertib 0.073 | [10] -0.087 | volasertib -0.056 | [11] 0.001 | [12] 0.115 | [13] -0.012 | saracatinib -0.028 | sotrastaurin 0.015

ABL2 (UniProt P42684)
inactive: [1] 0.078 | ralimetinib 0.005 | [2] 0.002 | [3] 0.002 | [4] -0.057 | [5] -0.112 | [6] 0.154 | [7] 0.093 | [8] -0.046 | vemurafenib 0.233 | [9] 0.222 | barasertib -0.002 | [10] 0.11 | volasertib -0.05 | [11] 0.009 | [12] 0.039 | [13] -0.128 | saracatinib 0.254 | sotrastaurin -0.02
active: ibrutinib 0.586

ABHD11 (UniProt Q8NFV4)
Sequence of UniProt Q8NFV4 (Q8NFV4 whole entry, looked up): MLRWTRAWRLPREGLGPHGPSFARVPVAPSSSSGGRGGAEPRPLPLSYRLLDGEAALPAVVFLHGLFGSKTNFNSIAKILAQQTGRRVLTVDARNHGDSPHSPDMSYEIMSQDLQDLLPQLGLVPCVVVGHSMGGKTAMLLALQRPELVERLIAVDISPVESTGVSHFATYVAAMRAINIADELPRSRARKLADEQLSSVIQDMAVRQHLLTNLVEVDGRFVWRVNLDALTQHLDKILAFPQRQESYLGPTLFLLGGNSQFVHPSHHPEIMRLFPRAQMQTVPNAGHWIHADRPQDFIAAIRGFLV
inactive: ibrutinib -0.012 | [1] 0.057 | ralimetinib -0.04 | [2] -0.048 | [3] -0.2 | [4] 0.018 | [5] -0.241 | [6] -0.013 | [7] 0 | [8] -0.017 | vemurafenib 0.062 | [9] -0.051 | barasertib 0.093 | [10] -0.029 | volasertib -0.082 | [11] 0.028 | [12] -0.109 | [13] 0.024 | saracatinib -0.026 | sotrastaurin -0.016

ASNS (UniProt P08243)
Sequence of UniProt P08243 (P08243 whole entry, looked up): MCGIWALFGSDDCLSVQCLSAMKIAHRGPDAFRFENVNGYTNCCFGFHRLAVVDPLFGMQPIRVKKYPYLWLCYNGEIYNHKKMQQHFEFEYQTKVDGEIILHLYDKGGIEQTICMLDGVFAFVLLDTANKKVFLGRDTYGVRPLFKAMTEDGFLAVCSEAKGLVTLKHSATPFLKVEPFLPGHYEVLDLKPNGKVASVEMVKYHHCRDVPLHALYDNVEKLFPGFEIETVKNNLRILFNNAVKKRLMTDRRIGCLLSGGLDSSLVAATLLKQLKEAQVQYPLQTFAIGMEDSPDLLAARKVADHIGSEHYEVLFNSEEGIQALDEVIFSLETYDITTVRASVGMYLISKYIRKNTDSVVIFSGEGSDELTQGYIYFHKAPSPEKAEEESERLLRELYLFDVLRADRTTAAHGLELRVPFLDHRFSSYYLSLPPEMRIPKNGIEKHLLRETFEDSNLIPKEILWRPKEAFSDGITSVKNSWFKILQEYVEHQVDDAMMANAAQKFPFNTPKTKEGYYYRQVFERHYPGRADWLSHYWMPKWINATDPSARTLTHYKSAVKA
inactive: ibrutinib 0.012 | [1] 0.015 | ralimetinib -0.014 | [2] 0.012 | [3] 0.052 | [4] -0.017 | [5] 0.04 | [6] 0.016 | [7] 0.014 | [8] 0.047 | vemurafenib -0.002 | [9] -0.002 | barasertib 0.025 | [10] -0.056 | volasertib -0.047 | [11] 0.005 | [12] 0.031 | [13] -0.03 | saracatinib 0.022 | sotrastaurin 0.014

ALKBH4 (UniProt Q9NXW9)
Sequence of UniProt Q9NXW9 (Q9NXW9 whole entry, looked up): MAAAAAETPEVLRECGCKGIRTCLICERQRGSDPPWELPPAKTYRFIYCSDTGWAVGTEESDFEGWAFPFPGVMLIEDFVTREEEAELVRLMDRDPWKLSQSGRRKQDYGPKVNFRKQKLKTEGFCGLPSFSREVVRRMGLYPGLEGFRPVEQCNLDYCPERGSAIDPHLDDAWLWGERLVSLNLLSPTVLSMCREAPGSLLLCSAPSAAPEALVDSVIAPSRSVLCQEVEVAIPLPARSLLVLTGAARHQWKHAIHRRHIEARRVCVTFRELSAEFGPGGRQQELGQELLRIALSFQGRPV
inactive: ibrutinib 0.076 | [1] 0.056 | ralimetinib 0.032 | [2] 0.003 | [3] -0.031 | [4] 0.031 | [5] -0.036 | [6] 0.004 | [7] -0.006 | [8] 0.002 | vemurafenib 0.061 | [9] 0.018 | barasertib 0.086 | [10] -0.133 | volasertib -0.068 | [11] 0.074 | [12] 0.025 | [13] 0 | saracatinib -0.019 | sotrastaurin 0.036

ABCF3 (UniProt Q9NUQ8)
inactive: ibrutinib 0.008 | [1] 0.035 | ralimetinib 0.067 | [2] 0.046 | [3] -0.013 | [4] 0.009 | [5] -0.012 | [6] -0.02 | [7] 0.018 | [8] 0.001 | vemurafenib 0.013 | [9] 0.037 | barasertib 0.03 | [10] -0.079 | volasertib -0.099 | [11] 0.044 | [12] 0.015 | [13] -0.059 | saracatinib -0.006 | sotrastaurin 0.033

AGPAT1 (UniProt Q99943)
Sequence of UniProt Q99943 (Q99943 whole entry, looked up): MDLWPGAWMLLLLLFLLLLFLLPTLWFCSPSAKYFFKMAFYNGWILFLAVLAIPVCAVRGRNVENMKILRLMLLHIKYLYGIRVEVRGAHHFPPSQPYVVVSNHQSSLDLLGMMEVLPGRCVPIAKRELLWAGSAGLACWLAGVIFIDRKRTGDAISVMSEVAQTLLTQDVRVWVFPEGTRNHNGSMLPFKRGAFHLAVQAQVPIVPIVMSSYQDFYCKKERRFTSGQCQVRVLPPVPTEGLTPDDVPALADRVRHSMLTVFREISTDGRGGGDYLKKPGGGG
inactive: ibrutinib -0.121 | [1] -0.05 | ralimetinib 0.027 | [2] -0.051 | [3] -0.026 | [4] 0.06 | [5] 0.012 | [6] 0.02 | [7] 0.043 | [8] 0.042 | vemurafenib 0.008 | [9] 0.016 | barasertib 0.038 | [10] -0.013 | volasertib 0.006 | [11] -0.004 | [12] 0.068 | [13] -0.049 | saracatinib 0.038 | sotrastaurin -0.009

ACIN1 isoform 5 (UniProt Q9UKV3)
inactive: ibrutinib -0.004 | [1] -0.015 | ralimetinib -0.011 | [2] -0.028 | [3] -0.021 | [4] -0.024 | [5] -0.001 | [6] -0.042 | [7] 0.003 | [8] -0.016 | vemurafenib 0.014 | [9] 0.024 | barasertib 0.009 | [10] -0.016 | volasertib 0 | [11] -0.018 | [12] 0.067 | [13] -0.01 | saracatinib 0.006 | sotrastaurin 0.014

ACACB (UniProt O00763)
inactive: ibrutinib 0.051 | [1] 0.018 | ralimetinib 0.069 | [2] 0.032 | [3] 0.014 | [4] -0.036 | [5] 0.015 | [6] 0.021 | [7] 0.052 | [8] 0.022 | vemurafenib 0.012 | [9] 0.028 | barasertib 0.024 | [10] -0.113 | volasertib -0.11 | [11] 0.038 | [12] -0.14 | [13] 0.027 | saracatinib 0.018 | sotrastaurin 0.037

ARHGAP21 (UniProt Q5T5U3)
Sequence of UniProt Q5T5U3 (Q5T5U3 whole entry, looked up): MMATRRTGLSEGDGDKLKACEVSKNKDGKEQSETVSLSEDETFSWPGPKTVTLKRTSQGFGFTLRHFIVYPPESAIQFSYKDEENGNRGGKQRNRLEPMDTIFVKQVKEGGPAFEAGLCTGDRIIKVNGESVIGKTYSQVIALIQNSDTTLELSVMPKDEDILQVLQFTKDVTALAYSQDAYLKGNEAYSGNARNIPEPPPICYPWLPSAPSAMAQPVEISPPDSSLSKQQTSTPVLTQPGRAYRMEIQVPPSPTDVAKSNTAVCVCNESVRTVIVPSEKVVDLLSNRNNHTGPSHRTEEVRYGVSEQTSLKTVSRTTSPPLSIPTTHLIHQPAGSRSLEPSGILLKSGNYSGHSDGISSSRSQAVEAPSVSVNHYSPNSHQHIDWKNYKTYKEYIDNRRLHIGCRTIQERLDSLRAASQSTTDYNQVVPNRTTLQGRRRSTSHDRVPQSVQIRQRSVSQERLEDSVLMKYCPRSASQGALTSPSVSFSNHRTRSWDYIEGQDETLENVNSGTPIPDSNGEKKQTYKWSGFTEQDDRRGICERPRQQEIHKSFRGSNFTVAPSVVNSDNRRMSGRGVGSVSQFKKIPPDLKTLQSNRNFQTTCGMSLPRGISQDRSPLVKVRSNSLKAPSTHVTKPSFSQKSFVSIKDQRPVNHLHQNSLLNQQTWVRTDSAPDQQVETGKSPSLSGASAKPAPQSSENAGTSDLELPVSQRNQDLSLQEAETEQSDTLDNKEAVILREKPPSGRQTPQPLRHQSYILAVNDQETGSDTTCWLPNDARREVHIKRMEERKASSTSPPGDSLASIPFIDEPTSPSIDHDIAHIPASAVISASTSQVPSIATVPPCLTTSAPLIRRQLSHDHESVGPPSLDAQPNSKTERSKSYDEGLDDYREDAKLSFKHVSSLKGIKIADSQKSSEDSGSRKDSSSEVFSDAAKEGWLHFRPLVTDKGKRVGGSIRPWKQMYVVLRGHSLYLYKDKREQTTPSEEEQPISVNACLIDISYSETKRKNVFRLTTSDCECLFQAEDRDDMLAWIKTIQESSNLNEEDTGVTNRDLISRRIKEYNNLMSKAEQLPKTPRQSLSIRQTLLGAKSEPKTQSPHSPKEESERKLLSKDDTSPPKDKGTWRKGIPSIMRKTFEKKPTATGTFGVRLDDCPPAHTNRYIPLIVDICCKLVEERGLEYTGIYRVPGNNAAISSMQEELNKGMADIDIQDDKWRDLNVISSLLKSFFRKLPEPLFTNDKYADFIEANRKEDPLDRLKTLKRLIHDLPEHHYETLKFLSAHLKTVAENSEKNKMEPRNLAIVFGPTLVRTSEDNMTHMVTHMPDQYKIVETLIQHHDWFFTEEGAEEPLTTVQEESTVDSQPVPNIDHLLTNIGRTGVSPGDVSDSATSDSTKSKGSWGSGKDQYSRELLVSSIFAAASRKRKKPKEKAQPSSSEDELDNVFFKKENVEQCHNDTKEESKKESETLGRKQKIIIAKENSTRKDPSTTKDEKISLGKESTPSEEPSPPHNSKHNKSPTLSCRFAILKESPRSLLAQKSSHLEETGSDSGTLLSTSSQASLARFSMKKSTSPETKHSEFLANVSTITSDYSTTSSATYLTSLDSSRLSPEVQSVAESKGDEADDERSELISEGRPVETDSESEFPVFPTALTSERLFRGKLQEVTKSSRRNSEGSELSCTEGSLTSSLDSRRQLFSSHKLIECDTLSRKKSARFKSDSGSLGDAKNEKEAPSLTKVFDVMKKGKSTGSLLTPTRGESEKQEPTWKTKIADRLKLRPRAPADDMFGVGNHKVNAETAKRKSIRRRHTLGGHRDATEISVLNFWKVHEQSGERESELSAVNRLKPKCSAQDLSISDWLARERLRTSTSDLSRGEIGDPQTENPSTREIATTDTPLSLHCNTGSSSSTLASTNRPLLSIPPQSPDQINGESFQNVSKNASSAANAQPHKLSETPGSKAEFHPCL
inactive: ibrutinib 0.016 | [1] 0.047 | ralimetinib 0.017 | [2] -0.047 | [3] 0.022 | [4] 0.077 | [5] -0.053 | [6] 0.062 | [7] 0.052 | [8] -0.015 | vemurafenib 0.107 | [9] 0.073 | barasertib 0.061 | [10] -0.01 | volasertib -0.027 | [11] 0.037 | [12] 0.043 | [13] -0.202 | saracatinib 0.034 | sotrastaurin 0.023

ANXA11 (UniProt P50995)
Sequence of UniProt P50995 (P50995 whole entry, looked up): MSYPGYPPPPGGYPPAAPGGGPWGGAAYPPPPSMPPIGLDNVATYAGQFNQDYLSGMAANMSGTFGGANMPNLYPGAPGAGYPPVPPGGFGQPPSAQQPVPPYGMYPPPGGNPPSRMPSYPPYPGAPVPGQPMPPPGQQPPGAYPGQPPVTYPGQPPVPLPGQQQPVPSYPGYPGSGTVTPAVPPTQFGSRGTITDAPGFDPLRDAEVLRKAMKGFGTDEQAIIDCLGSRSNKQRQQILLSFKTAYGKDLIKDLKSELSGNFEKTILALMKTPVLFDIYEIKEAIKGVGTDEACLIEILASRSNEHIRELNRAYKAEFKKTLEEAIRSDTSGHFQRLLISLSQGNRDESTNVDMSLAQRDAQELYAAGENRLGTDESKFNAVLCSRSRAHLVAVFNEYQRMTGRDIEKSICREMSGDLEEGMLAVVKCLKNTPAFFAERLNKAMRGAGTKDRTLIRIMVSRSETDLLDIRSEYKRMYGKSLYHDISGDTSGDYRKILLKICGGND
inactive: ibrutinib -0.005 | [1] -0.027 | ralimetinib -0.002 | [2] 0.057 | [3] 0.034 | [4] -0.031 | [5] 0.023 | [6] -0.041 | [7] 0.01 | [8] 0 | vemurafenib 0.02 | [9] -0.013 | barasertib 0.002 | [10] 0.024 | volasertib -0.031 | [11] 0.044 | [12] -0.049 | [13] -0.01 | saracatinib -0.009 | sotrastaurin -0.017

ARHGEF2 (UniProt Q92974)
Sequence of UniProt Q92974 (Q92974 whole entry, looked up): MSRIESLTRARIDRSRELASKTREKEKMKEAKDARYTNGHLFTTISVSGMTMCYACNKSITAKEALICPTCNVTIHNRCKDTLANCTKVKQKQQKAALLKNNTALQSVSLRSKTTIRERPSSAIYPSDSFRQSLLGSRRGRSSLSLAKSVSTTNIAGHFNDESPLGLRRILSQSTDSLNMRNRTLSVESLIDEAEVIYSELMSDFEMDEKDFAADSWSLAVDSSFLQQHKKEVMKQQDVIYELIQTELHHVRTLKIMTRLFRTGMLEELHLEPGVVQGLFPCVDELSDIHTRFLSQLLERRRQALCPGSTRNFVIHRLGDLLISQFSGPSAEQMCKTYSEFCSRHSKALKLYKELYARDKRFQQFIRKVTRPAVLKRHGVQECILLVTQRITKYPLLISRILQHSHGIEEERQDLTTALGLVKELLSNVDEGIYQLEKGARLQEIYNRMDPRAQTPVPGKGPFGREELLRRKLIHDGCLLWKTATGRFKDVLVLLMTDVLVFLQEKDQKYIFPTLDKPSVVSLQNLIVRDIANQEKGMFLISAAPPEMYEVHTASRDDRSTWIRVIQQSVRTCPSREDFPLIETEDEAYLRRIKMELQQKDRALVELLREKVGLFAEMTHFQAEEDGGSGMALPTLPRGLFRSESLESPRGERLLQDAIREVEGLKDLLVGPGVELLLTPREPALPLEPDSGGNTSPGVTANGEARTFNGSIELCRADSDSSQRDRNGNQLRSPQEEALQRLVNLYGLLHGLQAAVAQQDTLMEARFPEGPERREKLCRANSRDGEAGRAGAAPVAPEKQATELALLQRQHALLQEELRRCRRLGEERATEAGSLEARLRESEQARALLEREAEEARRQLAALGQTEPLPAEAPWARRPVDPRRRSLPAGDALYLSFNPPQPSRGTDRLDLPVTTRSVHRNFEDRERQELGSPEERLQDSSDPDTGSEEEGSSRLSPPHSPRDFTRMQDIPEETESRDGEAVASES
inactive: ibrutinib 0.028 | [1] -0.003 | ralimetinib 0.043 | [2] 0.005 | [3] 0.014 | [4] 0.008 | [5] -0.034 | [6] 0.047 | [7] 0.018 | [8] 0.01 | vemurafenib -0.006 | [9] 0.013 | barasertib -0.002 | [10] 0 | volasertib -0.026 | [11] -0.021 | [12] -0.02 | [13] -0.003 | saracatinib 0.009 | sotrastaurin 0.027

ARL1 (UniProt P40616)
inactive: ibrutinib -0.029 | [1] -0.005 | ralimetinib 0.027 | [2] -0.001 | [3] -0.017 | [4] 0.098 | [5] -0.026 | [6] 0.134 | [7] -0.021 | [8] -0.027 | vemurafenib 0.046 | [9] 0.007 | barasertib -0.031 | [10] 0.03 | volasertib -0.066 | [11] -0.04 | [12] -0.101 | [13] -0.005 | saracatinib -0.005 | sotrastaurin 0.042

ACACA isoform 4 (UniProt Q13085)
inactive: ibrutinib 0.038 | [1] 0.021 | ralimetinib 0.041 | [2] 0.013 | [3] 0.01 | [4] -0.027 | [5] -0.002 | [6] 0.021 | [7] 0.048 | [8] 0.035 | vemurafenib 0.014 | [9] 0.024 | barasertib 0.043 | [10] -0.062 | volasertib -0.085 | [11] 0.056 | [12] -0.025 | [13] -0.067 | saracatinib 0.001 | sotrastaurin 0.011

ALDH1L2 (UniProt Q3SY69)
inactive: ibrutinib 0.033 | [1] 0.034 | ralimetinib 0.024 | [2] -0.038 | [3] 0.006 | [4] 0.029 | [5] -0.022 | [6] -0.028 | [7] -0.006 | [8] 0.016 | vemurafenib -0.084 | [9] -0.026 | barasertib 0.002 | [10] -0.006 | volasertib -0.045 | [11] 0.007 | [12] -0.089 | [13] -0.014 | saracatinib -0.002 | sotrastaurin 0.013

ALDH1B1 (UniProt P30837)
inactive: ibrutinib 0.008 | [1] 0.086 | ralimetinib 0.019 | [2] 0.02 | [3] 0.056 | [4] -0.024 | [5] -0.005 | [6] -0.018 | [7] -0.014 | [8] -0.018 | vemurafenib 0.008 | [9] 0.017 | barasertib -0.022 | [10] 0.029 | volasertib -0.013 | [11] -0.062 | [12] -0.015 | [13] 0.108 | saracatinib 0.011 | sotrastaurin 0.022
